Source: the supplement of paper PMC13380429
Values without a mark were called inactive.

Tested on: Vero E6 infected with SARS-CoV-2
Assay: inhibition of SARS-CoV-2 cytopathic effect; higher = more antiviral protection, active = above 15
Conditions: 48 h

| Structure (SMILES) | inhibition of SARS-CoV-2 cytopathic effect (1 nM) [%] | inhibition of SARS-CoV-2 cytopathic effect (8.33 nM) [%] | inhibition of SARS-CoV-2 cytopathic effect (100 nM) [%] | inhibition of SARS-CoV-2 cytopathic effect (833.33 nM) | inhibition of SARS-CoV-2 cytopathic effect (10000 nM) |
| --- | --- | --- | --- | --- | --- |
| COc1ccccc1N1CCN(CCCCNC(=O)c2ccc(-c3ccc(C(C)=O)cc3)cc2)CC1 | -1.49 | -3.1 | -4.98 | -6.69% | -6.57% |
| Cc1cc2nc3c(=O)[nH]c(=O)nc-3n(C[C@H](O)[C@H](O)[C@H](O)CO)c2cc1C [riboflavin] | -3.6 | -1.59 | -1.7 | 0.03% | 0.32% |
| COc1cc2c(cc1OC)CN(CCc1ccc(NC(=O)c3cc(OC)c(OC)cc3NC(=O)c3cnc4ccccc4c3)cc1)CC2 [tariquidar] | 1.54 | -1.28 | 2.75 | 1.99% | -0.52% |
| Nc1ncnc2c1c(-c1cccc(OCc3ccccc3)c1)cn2C1CC(CN2CCCC2)C1 (stereo in doubt) | -0.48 | 0.04 | 1.98 | 0.14% | 27.9% (active) |
| N#C/C(=C1/SCC(c2ccccc2Cl)S1)n1ccnc1 (stereo not given) [lanoconazole] | 0.51 | 2.17 | 4.14 | 0.83% | 0.48% |
| CC(=O)OC[C@H]1O[C@@H]([S-])[C@H](OC(C)=O)[C@@H](OC(C)=O)[C@@H]1OC(C)=O.CCP(CC)CC.[Au+] [auranofin] | 3.21 | 4.4 | 7.71 | 18.4% (active) | -21.1% |
| Nc1ccncc1N [amifampridine] | -1.81 | -1.46 | -2.67 | -3.34% | -5.61% |
| CS(=O)(=O)CCNCc1nc(-c2ccc3ncnc(Nc4ccc(OCc5cccc(F)c5)c(Cl)c4)c3c2)cs1 | 1.4 | 3.81 | 0.15 | -4.71% | -4.14% |
| NC(=O)CN1CC(c2ccccc2)CC1=O (stereo not given) [phenylpiracetam] | 1.63 | -10.6 | 2.27 | 1.14% | -0.44% |
| Cc1ccnc(NS(=O)(=O)c2ccc(N)cc2)n1 [sulfamerazine] | 2.3 | 2.7 | -1.58 | -0.16% | -0.59% |
| O=C(Oc1ccccc1C(=O)O)c1ccccc1O [sasapyrine] | -6.73 | -8.94 | -2.49 | -6.28% | -11.8% |
| COc1nccc(-c2c(-c3ccc(F)cc3)ncn2C2CCNCC2)n1 | -7.74 | 0.83 | -2.49 | -2.73% | 7.05% |
| COc1cc2c(cc1F)C(c1ccccc1Cl)=Nc1c(n[nH]c1C)N2 | 1.86 | 1.62 | -1.34 | 2.98% | 2.4% |
| NCCS(=O)(=O)O [taurine] | -2.1 | -0.91 | -1.56 | 0.1% | -0.28% |
| C#C[C@]1(O)CC[C@H]2[C@@H]3CCC4=CC(=O)CC[C@@H]4[C@H]3CC[C@@]21CC [norgestrel] | -2 | -0.115 | 2.25 | -0.065% | 0.025% |
| Cn1cc(-c2ccncc2)c(-c2ccc(OCc3ccc4ccccc4n3)cc2)n1 | -1.42 | 1.25 | 1.83 | 16% (active) | 52.4% (active) |
| O=C(NO)C1(CS(=O)(=O)c2ccc(Oc3ccc(Cl)cc3)cc2)CCOCC1 | -0.75 | -2.34 | 0.31 | -0.91% | -11.7% |
| CCN1CCCC1=O [1-ethyl-2-pyrrolidone] | -1.68 | 2.91 | 3.54 | -0.7% | -2.48% |
| Oc1cccc(Nc2ncc(F)c(Nc3cccc(O)c3)n2)c1 | 2.79 | 0.2 | 0.24 | -2.05% | -5.48% |
| C#C[C@]1(O)CC[C@H]2[C@@H]3CCC4=CC(=NO)CC[C@@H]4[C@H]3CC[C@@]21CC (mixture of isomers) [norelgestromin] | -0.39 | -1.06 | 1.68 | 2.43% | 2.14% |
